In the library only some 4% were active in any assay of this set; here they are far more common.
TROY signal inh = blocks TROY-dependent signaling in reporter cells; 0.98% of 360,000 active; Q293 LMP1-TROYcd NF-kB luciferase reporter, 4 h; inhibition, % at 10 µM;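 active means compounds whose plate-normalised and pattern-corrected inhibition of the luciferase reporter signal at the single screening dose is 50% or more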
CF NFkB inh = cystic fibrosis NF-kB activation inhibition. KKLEB NF-kB-GFP reporter, PAF-induced, GFP fluorescence overnight. inhibition, % at 5 µM. 0.86% of 360,000 active. AID 588850;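 active means at least 50% inhibition at 5 µM, scaled per plate between neutral and stimulator controls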;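 further: PAF is a Pseudomonas aeruginosa culture filtrate used as stimulus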
HIF-2a inh = HIF-2a inhibition; 786-0 RCC cells HIF-2a reporter, luciferase luminescence, overnight; inhibition, % at 18.8 µM; 0.72% of 360,000 active; AID 624352;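 active means inhibition of the luminescence signal of 40% or more relative to plate controls, in a single-dose primary screen at 18.75 µM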
TWEAK-Fn14 inh = TWEAK-Fn14 signaling inhibition. inhibition, % at 10 µM. TWEAK-stimulated Fn14 reporter cells, luciferase luminescence, 8 h. 2% of 360,000 active; in the data active means inhibition above about 50%
KKLEB cytotox = reduces viability of KKLEB cystic fibrosis airway cells. AID 602141. 0.36% of 360,000 active. activity change (cytotoxicity), % at 5 µM. KKLEB CF airway cells viability, ATPlite luminescence, overnight; stronger effect = lower value; cells stimulated with P. aeruginosa culture filtrate;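 active means corrected activity change at or below -50% at 5 µM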
Peg3 promoter = reduces Peg3 promoter-driven luciferase expression in HeLa. HeLa PEG-Prom luciferase reporter, luminescence, overnight. inhibition, % at 20 µM. 1.7% of 360,000 active;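 active means inhibition of at least 50% at 20 µM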
A number is an active result; 0 = inactive; - = not tested or not shown.

SMILES | TROY signal inh | CF NFkB inh | HIF-2a inh | TWEAK-Fn14 inh | KKLEB cytotox | Peg3 promoter
Cc1cccc(C)c1NC(=O)CN1C(=O)COc2ccccc21 | 0 | 0 | 0 | 0 | 0 | 0
C=CCN1C=C/C(=C\C=C(C#N)C#N)c2ccccc21 | 0 | 0 | 0 | 0 | 0 | 0
CC1CN(CCCCSc2ccc(Cl)cc2)CC(C)O1 (configuration not stated) | 0 | 0 | 0 | 90 | 0 | 0
O=C(OCC(=O)N1CCC(Cc2ccccc2)CC1)c1cc(Cl)ccc1O | 0 | 0 | 0 | 0 | 0 | 0
O=C(CSc1nc2ccccc2s1)Nc1ccc(Cl)c(S(=O)(=O)N2CCOCC2)c1 | 0 | 0 | 0 | 65 | 0 | 0
CCc1nc2ccc(C(=O)NCCN3CCNC3=O)cn2c1N(CC)CCOC | 0 | 0 | 0 | 0 | 0 | 0
O=C(CCl)NNC(=O)c1c(O)c2ccccc2[nH]c1=O | 0 | 0 | 0 | 0 | 0 | 58
O=C(NCc1cccnc1)c1ccc(-c2ccc(Cl)cc2)o1 | 0 | 0 | 0 | 0 | 0 | 0
C=CSc1sc(Cl)c(N2CCOCC2)c1[N+](=O)[O-] | 0 | 0 | 0 | 0 | 0 | 0
COc1ccc2cc(-c3ccccc3)ncc2c1 | 0 | 0 | 0 | 0 | 0 | 0
CCCCn1c(=N)n(CC(O)COc2cccc(C)c2)c2ccccc21 (configuration not stated) | 0 | 0 | 0 | 0 | 0 | 70
COc1cc(CNC(=O)c2cc(-c3ccc(F)cc3C)n[nH]2)cc(OC)c1 | 0 | 0 | 0 | 0 | 0 | 0
N/C(=N\OC(=O)Cc1ccccc1)c1ccccc1Cl | 0 | 0 | 0 | 0 | 0 | 0
C[C@@H]1CCCCO[C@@H](CN(C)C(=O)c2ccncc2)[C@@H](C)CN([C@H](C)CO)C(=O)c2cc(NC(=O)Cc3ccccc3)ccc2O1 | 0 | 0 | 0 | 0 | 0 | 0
CCOC(=O)N1CCN(Cc2cn[nH]c2-c2cc3ccccc3o2)CC1 | 0 | 0 | 0 | 0 | 0 | 0
CCCCCCN1C[C@@H](n2cc(-c3ccc(F)cc3)nn2)[C@H](O)C[C@@H]1c1ccc(Cl)cc1 | 0 | 0 | 0 | 0 | 0 | 69
O=C(c1ccco1)N(CCC(c1ccccc1)c1ccco1)Cc1ccc(F)cc1 (configuration not stated) | 0 | 0 | 0 | 0 | 0 | 0
COC(=O)c1ccc2c(=O)n(CCCCCC(=O)N3CCN(c4ccc(F)cc4)CC3)c(=O)[nH]c2c1 | 59.8 | 0 | 0 | 55.7 | 0 | 89.8
Cc1c(NC(=O)/C(=C\c2ccccc2)NC(=O)c2ccccc2)c(=O)n(-c2ccccc2)n1C | 0 | 0 | 0 | 93.6 | 0 | 0
COc1ccc(CN([C@H](CO)CC(C)C)S(=O)(=O)N(Cc2ccccc2)[C@H](CO)CC(C)C)cc1 | 0 | 0 | 0 | 0 | 0 | 82.9
Cc1nc(NC(=O)c2ccc([N+](=O)[O-])cc2Cl)sc1C(=O)N(C)C | 0 | 0 | 0 | 0 | 0 | 0
CC(C)(C)c1ccc(-c2nc(C#N)c(N3CCC(C(N)=O)CC3)o2)cc1 | 0 | 0 | 0 | 0 | 0 | 0
CCS(=O)CCSc1nc2ccccc2s1 (configuration not stated) | 59.6 | 0 | 0 | 79.7 | 0 | 0
COc1ccc2c(c1)c(CC(=O)OCC(N)=O)c(C)n2C(=O)c1ccc(Cl)cc1 | 54 | 0 | 0 | 0 | 0 | 0
CCOC(=O)c1c(NC(=O)C(NCCN(C)C)c2ccccc2)sc2c1CCCC2 (configuration not stated) | 0 | 0 | 0 | 0 | 0 | 106
SMILES | TROY signal inh | CF NFkB inh | HIF-2a inh | TWEAK-Fn14 inh | KKLEB cytotox | Peg3 promoter
CN1CCN(C(=O)/C=C/c2ccc(C#N)cc2)CC1 | 0 | 0 | 0 | 0 | 0 | 0
CCOC(=O)c1cnc(-n2nc(C)cc2C)nc1NC1CCCCC1 | 54 | 0 | 0 | 0 | 0 | 0
CS(=O)(=O)c1ccc(NC(=O)c2cccc(-n3cnnn3)c2)cc1 | 0 | 0 | 0 | 0 | 0 | 0
O=C(Nc1ccc(Oc2ccccc2)cc1)C1CCN(c2c3c(nc4ncnn24)CCC3)CC1 | 51 | 0 | 0 | 79 | 0 | 0
Cc1ccc(-c2nc3ccccc3nc2-c2ccccc2)cc1 | 0 | 0 | 0 | 95.8 | 0 | 0
O=C(CSc1ncccc1-c1nc2ccccc2[nH]1)N1CCN(c2ccccc2F)CC1 | 57 | 0 | 0 | 71 | 0 | 0
COc1cc(OC)cc(-c2cc3cc4c(cc3cn2)OCO4)c1 | 0 | 0 | 0 | 0 | 0 | 0
CCCN(C)C1CN(Cc2cn(Cc3ccc(OC)cc3)nn2)S(=O)(=O)C1 (configuration not stated) | 0 | - | 0 | 0 | - | -
COc1cccc(Nc2nc(-c3ccc4c(c3)OCCO4)cs2)c1 | 0 | 0 | 0 | 0 | 0 | 0
CC(=O)Nc1cccc(-c2cn3ccccc3n2)c1 | 0 | 0 | 0 | 0 | 0 | 0
CC1(C(=O)Nc2cnc3ccccc3c2)CCN1CCc1ccccc1 (configuration not stated) | 0 | 0 | 0 | 0 | 0 | 51
Cc1nnn(-c2nonc2N)c1C(=O)N/N=C/c1cccc2ccccc12 | 0 | 0 | 0 | 0 | 0 | 52.2
CC(C)OC(=O)c1cc(C(=O)c2cc(Br)ccc2O)coc1=N | 0 | 0 | 0 | 0 | 0 | 0
COc1ccc(CN(C)C(=O)c2cccc(S(=O)(=O)N3CCCc4ccccc43)c2)c(OC)c1OC | 0 | 0 | 0 | 0 | 0 | 0
CC[C@]12C(=O)N(C)C[C@H]([C@@H]3C(=O)N(C)C(=O)[C@@H]31)N2C(=O)c1ccc(F)cc1 | 0 | 0 | 0 | 0 | 0 | 0
Cc1ccc(Cc2cnc(N3C(=N)SC(C)C3=O)s2)cc1 (configuration not stated) | 0 | 0 | 0 | 0 | 0 | 0
COc1cccc(NC(=O)c2cc3ccccc3o/c2=N\O)c1 | 0 | 0 | 0 | 78 | 0 | 0
O=C(NC(c1ccc(Cl)cc1)c1c(O)ccc2ccccc12)c1ccccc1 (configuration not stated) | 51.7 | 64.3 | 0 | 65.9 | -61.5 | 57.8
CC(C)(C)c1ccc(Cn2nnc3c(=O)[nH]c(C4CCN(C(=O)c5ccco5)CC4)nc32)cc1 | 0 | 0 | 0 | 0 | 0 | 0
COc1ccc(CN(C)C(=O)c2ccc(OCC(=O)Nc3cccc(C(F)(F)F)c3)c(OC)c2)cc1 | 0 | 0 | 0 | 52 | 0 | 0
O=C(/C=C/c1ccc([N+](=O)[O-])cc1)c1cccs1 | 0 | 0 | 0 | 0 | 0 | 0
CC(C)CNC(=O)NC(=O)COC(=O)c1ccccc1Sc1ccc(C(F)(F)F)cc1[N+](=O)[O-] | 0 | 0 | 0 | 57 | 0 | 0
Cc1cc(C)nc(Nc2nc(-c3ccccc3)cs2)n1 | 0 | 0 | 0 | 63 | 0 | 0
O=C1Nc2ccccc2/C1=N\N=C\C1=C(N2CCOCC2)C(=C\c2ccccc2)/CC1 | 0 | 0 | 0 | 0 | 0 | 77.4
CCOc1ccc2nc(NC(=O)CN3CCC(n4nnc5cc(F)ccc54)CC3)sc2c1 | 57 | 0 | 0 | 0 | 0 | 0
COc1cccc(NC(=O)CN(C)C(C)C(=O)NC(=O)NC2CCCCC2)c1 (configuration not stated) | 0 | 0 | 0 | 0 | 0 | 0
COc1ccc(CN2CCC(n3nccc3NC(=O)CCc3ccccc3)CC2)c(C)c1C | 0 | 0 | 0 | 0 | 0 | 0
COc1ccccc1C(=O)Nc1nc(-c2ccc3c(c2)OCCO3)cs1 | 51 | 0 | 0 | 0 | 0 | 0

Compound activity from PubChem BioAssay.
